This note sets out measurements from PubChem BioAssay.

The nature of test [1]: Her2 expression decrease, cell viability multiplex – SKBR3 breast tumor cells, AlphaScreen, ATP viability, primary screen (AID 461;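 active means Her2 level under about 52% in both replicate screens, with viability over 70% of control, limit read from the data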;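 on Her2 level: lower value means less Her2 protein in the cells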;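 on viability: percent of carrier control wells set as 100% viability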). The following applies: SKBR3 Her2 protein level, 18-24 h, measured here: SKBR3 viability, ATP luminescence, at 10 µM. (In Alpha technology, singlet oxygen from a donor bead excites a nearby acceptor bead.)
Test [2] concerns the target Receptor tyrosine-protein kinase erbB-2 (Homo sapiens) (UniProt P04626). The description is as above. The following applies: 18-24 h, at 10 µM, stronger effect = lower value.
Test [3] is described as follows: reduced viability of SK-BR-3 breast cancer cells – cell-based, 24 h, human, pilot screen (AID 572;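 active means viability at or below 10% of carrier control in both of two separate runs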;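 further: compound exposure lasted between 18 and 24 h rather than exactly 24 h; 100% = carrier-treated control wells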). The note with it: SK-BR-3 viability, CellTiter-Glo luminescence, at 10 µM, stronger effect = lower value. In general terms: In ATP-based viability assays light output follows the ATP content of the culture.
Test [4] can be described thus: HUVEC growth inhibition – cell-based, human, primary screen (AID 575;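 active means viability at or below 30% in both replicate assays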;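 further: 100% = median of untreated cell wells with 0.1% DMSO on each plate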). The note with it: HUVEC proliferation, CellTiter-Glo luminescence, 72 h; at 10 µM; stronger effect = lower value.
Test [5] is described as follows: H69AR cell proliferation blockers – human, duplicate replicates, primary screen (AID 580;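 active means viability at or under a set limit in both replicates, limit being median viability minus 3 SD, cut at about 48% in these data, passing the limit was not always enough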;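 further: 100% = mean luminescence of untreated wells and 0% = no signal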). The note with it: H69AR lung tumor cells viability, ATP luminescence, 72 h; at 10 µM; stronger effect = lower value.
Test [6] can be described thus: MRP1 drug-resistance reversers in H69AR cells – cell-based, doxorubicin co-treatment, pilot screen (AID 601;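 active means viability loss from added drug above about 55%, and viability with drug at most 40%, in both replicates, limit read from the data, passing the limit was not always enough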). The note with it: CellTiter-Glo, 72 h, at 10 µM; for differential viability (reversal): stronger effect = higher value.
The nature of test [7]: yeast transport mutant growth inhibition pilot in 384-well plates, post-Golgi transport modulator project (AID 636; in the data active means inhibition above about 31%). The note with it: absorbance 615 nm, about 18 h, stronger effect = higher value.
Test [8] is described as follows: growth suppression of yeast trafficking mutant, preliminary HTS, modulators of trafficking downstream of Golgi apparatus project, 1536-format plate, OD 615 nm (AID 637; in the data active means inhibition above about 30%). The following applies: yeast transport mutant growth, absorbance 615 nm, 18 h; stronger effect = higher value.
Test [9] is described as follows: S. cerevisiae growth inhibition in permissive medium (OD615), pilot counter-assay for S. cerevisiae lifespan shortening project, permissive growth control (AID 705;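 active means growth inhibition above 25% in both replicates, a cutoff set 3 SD above the mean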). The following applies: OD615, 24 h, at 10 µM, stronger effect = higher value.
The nature of test [10]: S. cerevisiae growth inhibition in restrictive medium, OD615, pilot screen, restrictive growth control, yeast lifespan reduction project (AID 706;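 active means growth inhibition above a set limit, 3 SD over mean compound inhibition, in both replicates, cut at about 43% in these data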;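 further: modified DeaD lifespan yeast strain shifted to restrictive glucose medium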). The following applies: OD615, 48 h, at 10 µM, stronger effect = higher value.
Test [11] can be described thus: doxorubicin toxicity protection in MRP-1 cells – H69AR cells, CellTiter-Glo, duplicate, MRP-1 activator project, pilot screen (AID 807;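 active means viability increase at or above a cutoff of the median across tested compounds plus 3 SD, cut at about 8.5% in these data, passing the limit was not always enough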;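 further: compound pretreatment 18-22 h then 72 h combined with doxorubicin; 0% = doxorubicin alone and 100% = vehicle without doxorubicin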). The note with it: H69AR viability with doxorubicin, CellTiter-Glo luminescence; at 10 µM; stronger effect = higher value.
Test [12] in a line: viability of HCT116 without oncogenic beta-catenin – human colon tumor cells, pilot screen (AID 823;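 active means cell viability at or below a set limit in both duplicate runs, the limit being the all-compound median minus 4 SD, cut at about 23% in these data, passing the limit was not always enough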;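 further: 0% = wells killed by 20 µM Hyamine and 100% = untreated DMSO cell wells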). The note with it: HCT116 beta-catenin knockout viability, CellTiter-Glo, 60 h; at 10 µM; stronger effect = lower value.
Test [13] in a line: viability of PTEN-null HCT116 cells – cell-based, HCT116 clonal line, CellTiter-Glo, pilot screen (AID 824;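 active means viability at or below 27.92% in each of two runs, the all-compound median minus 4 SD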;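 further: 0% = 20 µM Hyamine control and 100% = vehicle cell control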). The note with it: HCT116 PTEN-deleted viability, 60 h, at 10 µM, stronger effect = lower value.
Test [14] is described as follows: RAM pathway blockade in budding yeast – dse1pr::URA3 reporter, 5-FOA selection, pilot screen (AID 869;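 active means inhibition over a set limit, the all-compound mean plus 3 SD, in both replicate runs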;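 further: 0% = DMSO wells with no growth and 100% = 10 µM 1-NA-PP1 with full growth; RAM network block rescues cells from 5-FOA so hits raise OD615 growth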). The following applies: S. cerevisiae dse1pr::URA3 5-FOA growth, OD615, 2 d; at 10 µM; stronger effect = higher value; strain carries analog-sensitive mutant Cbk1 kinase.
Test [15] can be described thus: RAM signaling pathway blockade in yeast – S. cerevisiae, Pdr1DBD-CYC8 efflux-inhibited sensitized strain, primary screen (AID 1298).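 Further: 0% = DMSO untreated cells without growth and 100% = 10 µM 1-NA-PP1 full growth; higher means more yeast growth rescued from 5-FOA killing.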 The following applies: S. cerevisiae cbk1-as DSE1-URA3 strain, 5-FOA growth OD615, 2 d; at 50 µM; stronger effect = higher value.
[16] abbreviates: H69AR cells + 2 uM doxorubicin, measured here: viability with 2 uM doxorubicin, stronger effect = lower value.
The mark [17] stands for this setting: H69AR cells, compound alone cytotoxicity.

Inconclusive results are not listed. Activity calls are given as the source filed them.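 How the source made its calls, unless noted: active means RAM network inhibition above 8.4% in each of two replicates, 3 SD over the compound average; inconclusive means above 8.4% inhibition in only one replicate; inactive means 8.4% inhibition or less in each replicate.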

As usually defined, the viability is a read-out of living cells in per cent, often relative to untreated cells. For orientation: inhibition means the drop in the measured response relative to a control, in per cent.

Receptor tyrosine-protein kinase erbB-2 (Homo sapiens), sequence (P04626 whole entry, looked up): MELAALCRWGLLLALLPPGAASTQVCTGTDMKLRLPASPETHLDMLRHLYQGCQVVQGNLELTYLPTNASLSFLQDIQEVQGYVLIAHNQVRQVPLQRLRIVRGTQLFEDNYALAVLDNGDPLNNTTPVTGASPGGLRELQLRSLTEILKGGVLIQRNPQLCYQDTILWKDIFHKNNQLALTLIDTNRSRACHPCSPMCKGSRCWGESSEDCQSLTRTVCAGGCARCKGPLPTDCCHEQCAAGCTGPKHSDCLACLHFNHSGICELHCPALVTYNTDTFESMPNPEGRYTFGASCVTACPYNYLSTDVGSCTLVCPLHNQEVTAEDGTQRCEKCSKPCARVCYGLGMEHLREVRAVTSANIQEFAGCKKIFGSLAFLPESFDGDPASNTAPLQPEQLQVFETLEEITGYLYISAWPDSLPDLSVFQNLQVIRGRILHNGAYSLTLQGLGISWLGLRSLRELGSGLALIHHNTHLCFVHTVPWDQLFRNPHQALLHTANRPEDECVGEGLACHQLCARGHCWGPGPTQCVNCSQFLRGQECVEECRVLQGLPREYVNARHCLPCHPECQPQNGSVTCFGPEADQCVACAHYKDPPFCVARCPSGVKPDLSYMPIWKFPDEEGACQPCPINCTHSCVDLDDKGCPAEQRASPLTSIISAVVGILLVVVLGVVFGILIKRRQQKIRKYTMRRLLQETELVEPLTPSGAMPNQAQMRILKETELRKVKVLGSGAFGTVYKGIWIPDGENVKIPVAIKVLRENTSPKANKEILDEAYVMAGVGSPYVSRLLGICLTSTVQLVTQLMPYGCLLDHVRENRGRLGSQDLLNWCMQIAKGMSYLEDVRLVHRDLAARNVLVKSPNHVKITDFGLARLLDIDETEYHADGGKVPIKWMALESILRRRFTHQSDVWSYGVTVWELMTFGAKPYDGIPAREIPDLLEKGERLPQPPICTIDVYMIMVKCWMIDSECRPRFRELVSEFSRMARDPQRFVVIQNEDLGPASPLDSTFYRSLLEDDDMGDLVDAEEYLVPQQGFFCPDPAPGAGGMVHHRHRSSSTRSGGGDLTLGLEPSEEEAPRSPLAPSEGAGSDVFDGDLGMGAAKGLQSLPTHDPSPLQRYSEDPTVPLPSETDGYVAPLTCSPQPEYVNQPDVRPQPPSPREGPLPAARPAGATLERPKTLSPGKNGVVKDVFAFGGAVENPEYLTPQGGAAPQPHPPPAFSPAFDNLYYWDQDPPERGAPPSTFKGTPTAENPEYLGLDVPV

As to `CCc1nn(CC(=O)NCCCN2CCc3ccccc3C2)c(=O)c2cc3sccc3n12`, the viability in [1] is 86%; in [3], 86% (inactive); in test [4] it was 89.1% (inactive); in test [5], 77.5% (inactive); in [6] (setting [16]) it was 80.8%; in [6] (setting [17]), 77.5%. Further, the values for the viability in test [12] and in test [13] were 78.9% (inactive) and 79.9% (inactive), respectively. In addition, the Her2 level in [2] was 86.5% (inactive). The differential viability (reversal) in test [6] (H69AR cells + 2 uM doxorubicin) was -3.23% (inactive). In addition, the inhibition was -3.46% (inactive) in [7], 1% (inactive) in test [8] and 0.58% (inactive) in test [14]. In addition, the growth inhibition in test [9] was -2.08% (inactive); in test [10], -10.3% (inactive). The viability increase in test [11] was -4.54% (inactive). The RAM network inhibition in test [15] was 1.52% (inactive).

As for `CCN1CCN(C(=O)C2CCN(C(=O)c3cc4sccc4n3CC)CC2)CC1`, the viability is 104% in test [1]; 104% (inactive) in test [3]; 115% (inactive) in [4]; 83% (inactive) in [5]; 98.3% in test [6] (setting [16]); 83% in test [6] (setting [17]). In addition, the viability in [12] was 105% (inactive); in test [13], 95.5% (inactive). Besides, the Her2 level in test [2] is 104% (inactive). Also, the differential viability (reversal) in test [6] (H69AR cells + 2 uM doxorubicin) was -15.3% (inactive). Besides, the inhibition is -5.07% (inactive) in test [7], 3.67% (inactive) in test [8] and 0.53% (inactive) in [14]. For the same compound, the growth inhibition in test [9] was -13.3% (inactive); in test [10], -13.5% (inactive). Moreover, the viability increase in test [11] is -1.69% (inactive). In addition, in [15], the RAM network inhibition was 0.58% (inactive).

As for `CCOC(=O)C1=C(C)N(C)C(=O)NC1c1cccc(O)c1` (stereo not given), the viability in test [1] is 102%; in [3], 102% (inactive); in test [4] it was 90.1% (inactive); in test [5], 86.9% (inactive); in [6] (setting [16]), 101%; in test [6] (setting [17]), 86.9%. Also, the figures for the viability in test [12] and in test [13] were 99.2% (inactive) and 95.9% (inactive), respectively. In addition, the Her2 level in test [2] is 85% (inactive). Moreover, the differential viability (reversal) in test [6] (H69AR cells + 2 uM doxorubicin) was -13.7% (inactive). Besides, the inhibition in test [7] is -0.9% (inactive); in test [8], -6.5% (inactive); in test [14], -0.435% (inactive). The growth inhibition is -6.63% (inactive) in test [9] and 4.03% (inactive) in test [10]. The viability increase in [11] is -0.55% (inactive). Moreover, the RAM network inhibition in [15] is -0.57% (inactive).

As to `Cc1ccc(C(c2sc3ncnn3c2O)N2CC(C)CC(C)C2)cc1` (stereo not given), the viability in test [1] is 118%; in test [3] it was 118% (inactive); in [4], 82.8% (inactive); in test [5], 97.9% (inactive); in [6] (setting [16]), 84.3%; in test [6] (setting [17]) it was 97.9%. Besides, the results for the viability in test [12] and in test [13] were 99.8% (inactive) and 97% (inactive), respectively. For the same compound, the Her2 level in test [2] is 102% (inactive). In test [6] (H69AR cells + 2 uM doxorubicin), the differential viability (reversal) was 13.6% (inactive). Besides, the inhibition is -4.53% (inactive) in [7], 1.67% (inactive) in test [8] and 0.24% (inactive) in [14]. Moreover, the growth inhibition was -6.75% (inactive) in test [9] and -6.62% (inactive) in test [10]. Also, the viability increase in [11] was 4.2% (inactive). Moreover, the RAM network inhibition in [15] was 1.25% (inactive).

On to `CN(C)S(=O)(=O)c1ccc2c(c1)c(=O)c(C(=O)NCCCN1CCCCCC1)cn2C`, for which the viability was 110% in test [1]; 110% (inactive) in [3]; 90.7% (inactive) in [4]; 102% (inactive) in test [5]; 106% in [6] (setting [16]); 102% in [6] (setting [17]). Also, the values for the viability in test [12] and in [13] were 103% (inactive) and 99.5% (inactive), respectively. In addition, the Her2 level in test [2] was 105% (inactive). Moreover, the differential viability (reversal) in [6] (H69AR cells + 2 uM doxorubicin) was -4.19% (inactive). The results for the inhibition in test [7], in test [8] and in test [14] were -1.03% (inactive), -7.83% (inactive) and 0.785% (inactive), respectively. Further, the growth inhibition was 9.68% (inactive) in test [9] and 8.09% (inactive) in test [10]. In test [11], the viability increase was -1.28% (inactive). Also, the RAM network inhibition in test [15] is 0.76% (inactive).
